# Results filed as inconclusive are left out. Active and inactive are the calls of the source. Calls follow the shape of the dose curve; as a rule, active = well fitted cell-killing curve with a large enough effect; inconclusive = small, poorly fitted or top-dose-only effect; inactive = flat fitted curve, though single readings scatter.
# Assay: Cellular viability qHTS for adrenocortical cancer (ACC) cell line NCI-H295R (AID 1963990); also: nearly all actives have a fitted effect of over 60% in size;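 as to activity change, negative = viability loss: 0% = DMSO only wells and -100% = full killing with cytotoxic reference compound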
# Conditions: CellTiter-Glo ATP luminescence, 48 h; series mostly up to 46.1 µM; activity change, negative = viability loss: at the top concentration
# How it was run: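 Adrenocortical carcinoma cells, suspended at 300 000 cells/mL in serum-free DMEM plus ITS, rested overnight before pin transfer of compound. After two days' incubation, ATP-dependent luminescence was recorded and curve-fitted.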
# Potency is read from the fitted curve at half-maximal effect.
SMILES,"activity change, negative = viability loss",Potency
N[C@@H]1CN(c2c(F)cc3c(=O)c(C(=O)O)cn([C@@H]4C[C@@H]4F)c3c2Cl)CC12CC2,-10.5% (inactive),–
COc1ccc(S(=O)(=O)N(C(C)=O)c2ccccc2/C=C/c2cc[n+]([O-])cc2)cc1,–,1410 nM (active)
COc1ccc(Cc2cnc(N)nc2N)cc1OC,-4.1% (inactive),–
COc1ccc(S(=O)(=O)Nc2cc(-c3csc(C#N)c3)ccc2C)cc1,–,79.4 nM (active)
